Bioassay records (PubChem)
tim23-1 inh: growth inhibitors of tim23-1 mutant yeast, primary screen, luminescence, uHTS | S. cerevisiae tim23-1 growth, BacTiter-Glo luminescence, 24 h | inhibition, % at 20 µM | 330,000 compounds, 1.3% hits;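 active = growth inhibition of the mutant yeast at or above 50%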;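 note: temperature-sensitive mutant grown at 25 °C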
TIM10 inh: growth inhibitors of isogenic TIM10 control yeast, primary screen, counter-screen for tim10-1 yeast inhibitor project, luminescence, uHTS. S. cerevisiae TIM10 strain growth, BacTiter-Glo luminescence, 24 h. inhibition, % at 10 µM. 330,000 compounds, 1.4% hits. AID 463195, 2010;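 active = inhibition of 40% or more at the single tested concentration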;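 note: wild-type TIM10 isogenic control strain grown at permissive 25 °C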
NALP3 yeast inh: NALP3 inflammasome inhibitors in reconstituted yeast, primary screen, luminescence, uHTS | 330,000 compounds, 0.39% hits | Yeast reconstituted NLRP3/ASC/caspase-1, beta-gal luminescence, 24 h | inhibition, % at 10 µM;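 active = inhibition of 50% or more; inactive = inhibition below 50%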
tim10-1 inh: growth inhibitors of tim10-1 mutant yeast, primary screen, luminescence, uHTS; inhibition, % at 20 µM; S. cerevisiae tim10-1 ts strain growth, BacTiter-Glo, 24 h; 330,000 compounds, 2.2% hits; AID 463190, 2010;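 active = inhibition of at least 40%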;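 note: mutant grown at 25 °C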
Yeast superoxide: reduction of superoxide in aged yeast, primary screen, HTS | AID 2690, 2010 | superoxide response (% of plate mean), % at 10 µM | 330,000 compounds, 0.18% hits | S. cerevisiae aged cells, superoxide DHE fluorescence; hits give low values;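 active = superoxide response under a set limit, about three screen SD below normal, cut at about 65% in these data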;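 note: yeast aged for seven days with compound at 30 °C before DHE staining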
NALP3 confirm: NALP3 inhibitors retested in yeast, confirmation, luminescence, single concentration | shares compounds with NALP3 yeast inh | yeast expressing human NALP3 | inhibition, % at 10 µM | 1,300 compounds, 81% hits | AID 435006, 2010; in the data active = inhibition above about 48%
Casp1-ASC yeast: CASP1-PYCARD signaling inhibition in yeast, confirmatory test, counterassay for NLRP3 inhibitor program, one-dose; shares compounds with NALP3 yeast inh; yeast expressing Caspase-1-ASC, luminescence counter screen; inhibition, % at 10 µM; 1,000 compounds, 66% hits
NALP3 retest: NALP3 inhibitors in yeast, repeat test, confirmation, luminescence, single concentration, retest. shares compounds with NALP3 yeast inh. yeast expressing human NALP3, luminescence read-out. inhibition, % at 10 µM. 1,000 compounds, 53% hits. AID 488794, 2010
Each line names hits and unclear results; the compound was inactive in the other large screens (follow-up assays come after a bar, where shown). Most compounds without a hit are left out; they make up all but 3.8% or so of the library. Cut-off read from the data, not from the text of the source, unless noted: active = inhibition above about 50%; inactive = the rest.

Cn1nc(C(=O)Nc2ccccc2)c2c1-c1ccccc1S(=O)(=O)C2	none
COC(=O)[C@]1(Cc2ccccc2)N[C@H](CN(C)S(=O)(=O)c2ccc(C)cc2)[C@@H]2C(=O)N(Cc3ccccc3)C(=O)[C@@H]21	none
O=C(O)CCC(=O)Nc1nc2nccc(-c3ccccc3)n2n1	none
Cc1nc(N2CCN(S(=O)(=O)c3ccccc3C#N)CC2)c2c(-c3ccccc3)csc2n1	none
O=S(=O)(c1cccc(Br)c1)N1CCN(CCc2ccccc2)CC1	NALP3 yeast inh 53 | NALP3 confirm 71 | Casp1-ASC yeast 52 | NALP3 retest inactive
Cc1ccccc1CN1CCSc2sccc2C1=O	NALP3 yeast inh 58 | NALP3 confirm inactive | Casp1-ASC yeast inactive | NALP3 retest inactive
CCCC(=O)Nc1c(-c2cccc(OC)c2)c(=O)c2ccccc2n1C	none
COc1ccc(/C=C/C(=O)c2cc(Cl)ccc2O)c(OC)c1	none
CCCC1CCC(c2ccc(OCC)cc2)=CC1=O (stereo unspecified)	NALP3 yeast inh 52 | NALP3 confirm 62 | Casp1-ASC yeast inactive | NALP3 retest inactive
NCCC(=O)N1c2ccccc2Sc2ccccc21	NALP3 yeast inh 68 | NALP3 confirm 78 | Casp1-ASC yeast 62 | NALP3 retest 77
O=C(NC(=S)/C(=C1\CCCCCN1)[N+](=O)[O-])c1ccccc1	NALP3 yeast inh 59 | NALP3 confirm 54 | Casp1-ASC yeast 64 | NALP3 retest inactive
O=C(Nc1nc2cc3c(cc2s1)OCO3)C1CCCCC1	NALP3 yeast inh 56 | NALP3 confirm 64 | Casp1-ASC yeast 56 | NALP3 retest 53
Cc1nnc(NC(=O)C2CC(=O)N(c3ccccc3)C2)s1 (stereo unspecified)	none
COc1ccc(/C=C2\C(=O)ON=C2c2ccccc2)cc1	none
CO/N=C(\Cn1ncc(N2CCCC2)c(Cl)c1=O)c1ccc(Cl)cc1	NALP3 yeast inh 70 | NALP3 confirm 73 | Casp1-ASC yeast 75 | NALP3 retest 60
CC(C)[C@@H](CSc1ccccc1)N1CCN(Cc2ccccc2)CCC1=O	none
CCOc1ccc(N=C/C=C/c2ccccc2)c(O)c1	none
O=C(c1cccc(-n2cccc2)c1)N1CCN(S(=O)(=O)c2ccccc2Br)CC1	none (no result: Yeast superoxide)
Cn1ncc2c(Nc3ccc(-c4ccccc4)cc3)ncnc21	NALP3 yeast inh 51 | NALP3 confirm 52 | Casp1-ASC yeast 60 | NALP3 retest 54
O=C1c2ccsc2SCCN1Cc1ccccc1Cl	NALP3 yeast inh 51 | NALP3 confirm 57 | Casp1-ASC yeast inactive | NALP3 retest inactive
COc1ccc(CCN(C)C2CCCN(C(=O)Cn3cnnn3)C2)cc1OC (stereo unspecified)	none
Cc1ccccc1C(=O)O/N=C/c1c(N2CCOCC2)n(C)c2ccccc12	NALP3 yeast inh 66 | NALP3 confirm 83 | Casp1-ASC yeast 92 | NALP3 retest 79
CCOC(=O)N1CCN(C(=O)c2ccc3nc(N4CCC(C)CC4)sc3c2)CC1	none
C[C@H](NC(=O)c1[nH]cnc1C(=O)Nc1ccc(Cl)cc1)C(=O)OC(C)(C)C	NALP3 yeast inh 58 | NALP3 confirm 65 | Casp1-ASC yeast inactive | NALP3 retest inactive
O=C1/C(=C/c2cccnc2)SC(=S)N1CCc1ccccc1	NALP3 yeast inh 50 | NALP3 confirm inactive
COc1ccc(-c2nnc(SCc3cccc(C#N)c3)o2)cc1	NALP3 yeast inh 54 | NALP3 confirm inactive
COc1ccc(N=C2S/C(=C\c3ccc(N4CCOCC4)o3)C(=O)N2CCc2c[nH]c3ccccc23)cc1	NALP3 yeast inh 57 | NALP3 confirm 54
O=C(Nc1ccc2c(c1)oc1ccccc12)c1cccnc1	NALP3 yeast inh 74 | NALP3 confirm 60 | Casp1-ASC yeast inactive | NALP3 retest inactive
CCCCCOc1ccc(CSc2n[nH]c(C)n2)cc1	NALP3 yeast inh 64 | NALP3 confirm 75 | Casp1-ASC yeast 70 | NALP3 retest 82
O=C(Nc1ccc2c(c1)OCO2)Nc1ccccn1	NALP3 yeast inh 53 | NALP3 confirm 61
CNC(=O)c1sc(-c2ccccc2)nc1C	none
